Results: the supplement of paper PMC7411054
Where a name gives a salt, the structure may show the parent alone.

Key:
Experiment in all cases: lowest phenotypically active concentration; higher = less potent
Conditions in all cases: treatment time: 24 h
[1] = test system: A549-CANX-COX4
Outline: (§1)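 Phenotypic activity depended on meeting both a deviation and a reproducibility criterion. The fifteen gene-edited A549, HepG2 and WPMY1 reporter lines were treated at 0.3, 1, 3 or 9 µM for 24 h, four wells each, then imaged live with features normalised to solvent control wells. Deviation required ≥3 of 4 wells past the 95th percentile of control Euclidean distances, and reproducibility a median replicate Pearson correlation above the 95th percentile of non-replicates.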

[2] = test system: A549-TP53BP1-CLTA
Outline: as §1

[3] = test system: HepG2-ACTB-RAB5A
Outline: as §1

[4] = test system: HepG2-GM130-SQSTM1
Outline: as §1

[5] = test system: HepG2-TUBA1B-RELA
Outline: as §1

[6] = test system: WPMY1-ACTB-RAB5A
Outline: as §1

[7] = test system: WPMY1-CANX-COX4
Outline: as §1

[8] = test system: WPMY1-GM130-SQSTM1
Outline: as §1

[9] = test system: WPMY1-TP53BP1-CLTA
Outline: as §1

[10] = test system: WPMY1-TUBA1B-RELA
Outline: as §1

Measured: lowest phenotypically active concentration

C=C1[C@@H](O)C2C=CC[C@H](C)C(=O)[C@](C)(O)C=C[C@@H](OC(C)=O)[C@]23C(=O)N[C@H](Cc2ccccc2)[C@@H]3[C@@H]1C (stereo partly specified) [Cytochalasin D]
≤ 0.3 µM: all assays above

Cc1sc2c(c1C)C(c1ccc(Cl)cc1)=N[C@@H](CC(N)=O)c1nnc(C)n1-2
≤ 0.3 µM: all assays above

CCn1cnc2c(Nc3cccc(Cl)c3)nc(N[C@H]3CCCC[C@H]3N)nc21
3 µM: [1] | [6]
1 µM: all other assays above

COc1cc([C@@H]2c3cc4c(cc3[C@H](O)[C@H]3COC(=O)[C@H]23)OCO4)cc(OC)c1OC [Podophyllotoxin]
≤ 0.3 µM: all assays above

C[C@]12CC[C@H]3[C@@H](CC[C@]4(O)C[C@@H](O)CC[C@]34C=O)[C@@]1(O)CC[C@@H]2C1=CC(=O)OC1 [Strophanthidin]
1 µM: [4]
≤ 0.3 µM: all other assays above

Cc1sc2c(c1C)C(c1ccc(Cl)cc1)=N[C@@H](CC(=O)OC(C)(C)C)c1nnc(C)n1-2
1 µM: [10]
≤ 0.3 µM: all other assays above

C=C1[C@@H](C)[C@H]2[C@H](Cc3ccccc3)NC(=O)[C@]23OC(=O)C=C[C@H](O)CCC[C@@H](C)CC=C[C@H]3[C@@H]1O [Cytochalasin B]
1 µM: [1] | [3] | [4] | [6] | [7]
3 µM: all other assays above

CC(C)(C)c1cc(C=C(C#N)C#N)cc(C(C)(C)C)c1O [Malonoben]
3 µM: [2]
1 µM: all other assays above

COc1ccc(C[C@H]2NC[C@H](O)[C@H]2OC(C)=O)cc1 [Anisomycin]
≤ 0.3 µM: all assays above

COC[C@H]1OC(=O)c2coc3c2[C@@]1(C)C1=C(C3=O)[C@@H]2CCC(=O)[C@@]2(C)C[C@H]1OC(C)=O [wortmannin]
9 µM: [1] | [2]

C[C@H]1O[C@@H](O[C@H]2[C@@H](O)C[C@H](O[C@H]3[C@@H](O)C[C@H](O[C@H]4CC[C@@]5(C)[C@H](CC[C@@H]6[C@@H]5CC[C@]5(C)[C@@H](C7=CC(=O)OC7)[C@@H](O)C[C@]65O)C4)O[C@@H]3C)O[C@@H]2C)C[C@H](O)[C@@H]1O [Gitoxin]
1 µM: [4] | [8]
≤ 0.3 µM: all other assays above

CCCCCC[C@H]1C(=O)O[C@H](C)[C@H](NC(=O)c2cccc(NC=O)c2O)C(=O)O[C@@H](C)[C@@H]1OC(=O)CC(C)C [antimycin a]
1 µM: [8]
≤ 0.3 µM: all other assays above

Cc1cc2c(C(C)C)c(O)c(O)c(C=O)c2c(O)c1-c1c(C)cc2c(C(C)C)c(O)c(O)c(C=O)c2c1O [gossypol]
3 µM: [9]
9 µM: all other assays above

CC[C@H]1CN2CC[C@H]1C[C@@H]2[C@@H](O)c1ccnc2ccc(OC)cc12 [Hydroquinidine HCl]
9 µM: [4] | [6] | [7] | [10]

COc1ccc(CCN2CCC(Nc3nc4ccccc4n3Cc3ccc(F)cc3)CC2)cc1 [astemizole]
9 µM: [1] | [9]
1 µM: [5]
3 µM: all other assays above

CC(C)(O)[C@H]1O[C@H]2CC[C@@]3(C)[C@@](O)(CC[C@H]4Cc5c([nH]c6ccccc56)[C@@]43C)C2=CC1=O [paxilline]
9 µM: [3] | [8] | [9]

C[C@@H]1O[C@@H](O[C@H]2C[C@@H](O)[C@]3(CO)[C@H]4[C@H](O)C[C@]5(C)[C@@H](C6=CC(=O)OC6)CC[C@]5(O)[C@@H]4CC[C@]3(O)C2)[C@H](O)[C@H](O)[C@H]1O [Strophantine octahydrate]
≤ 0.3 µM: all assays above

O=C1NC(=O)c2c1c1c3ccccc3n3c1c1c2c2ccccc2n1C1CCC3O1
9 µM: [7] | [9]
≤ 0.3 µM: [8]
3 µM: [6]

COC(=O)[C@@]1(O)C[C@H]2O[C@]1(C)n1c3ccccc3c3c4c(c5c6ccccc6n2c5c31)C(=O)NC4
≤ 0.3 µM: all assays above

CC[C@@H](C(=O)[C@@H](C)[C@@H](O)[C@H](C)[C@@H]1O[C@@H]([C@@H](CC)C(=O)O)CC[C@@H]1C)[C@H]1O[C@]2(C=C[C@@H](O)[C@]3(CC[C@@](C)([C@H]4CC[C@](O)(CC)[C@H](C)O4)O3)O2)[C@H](C)C[C@@H]1C [Salinomycin Sodium]
1 µM: [1] | [3] | [4]
≤ 0.3 µM: all other assays above

C[C@]12CC[C@H](O)C[C@H]1CC[C@@H]1[C@@H]2C[C@@H](O)[C@]2(C)[C@@H](C3=CC(=O)OC3)CC[C@]12O [Digoxigenin]
3 µM: [4] | [8]
≤ 0.3 µM: [2]
1 µM: all other assays above

CCN1CCN(C(=O)Cc2ccc(Nc3ncc(F)c(Nc4ccc(C(=O)Nc5ccccc5Cl)cc4)n3)cc2)CC1
≤ 0.3 µM: [5]
not listed: [7] | [8]
1 µM: all other assays above

N#CC(C#N)=NNc1cccc(Cl)c1
3 µM: [9] | [10]
9 µM: all other assays above
